Laboratory results: PubChem BioAssay AID1159580 (chemical genetic matrix, 2015)
Out of some 5,500 compounds screened, about 2,000 (36%) were called active. Inconclusive results (about 18%) are left out. No stated cut-off is given here; in the data, active means normalized growth mostly below about 0.91 (no sharp cut-off); inconclusive means no clear call, values can overlap the other calls; inactive means mostly above about 0.92. The list shows a part of the results.

Assay: chemical genetic growth profiling, strain panel (AID 1159580);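 further: tested at 20 µM; growth read once vehicle control cultures reached saturation at 30 °C; 1 = growth at the plate median or of vehicle wells; lower values mean less growth of the strain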
Conditions: growth OD

Measured: normalized growth

CN(C)CCCO[C@H]1[C@@H](C(O)CO)OC2OC(C)(C)O[C@@H]21 (some centres not stated)
inactive: S. cerevisiae deletion strains, locus YJR075W, strain HOC1, active compounds read low 0.981 | S. cerevisiae deletion strains, locus YKL009W, strain mrt4, active compounds read low 0.988 | S. cerevisiae deletion strains, locus YKL068W, active compounds read low 0.99 | S. cerevisiae deletion strains, locus YKL085W, strain MDH1 (second series), active compounds read low 1.01 | S. cerevisiae deletion strains, locus YKL085W, strain MDH1, active compounds read low 1.01 | S. cerevisiae deletion strains, locus YKL160W, strain elf1, active compounds read low 0.975 | S. cerevisiae deletion strains, locus YKL190W, strain CNB1, active compounds read low 0.97 | S. cerevisiae deletion strains, locus YKR026C, strain gcn3, active compounds read low 0.991 | S. cerevisiae deletion strains, locus YKR091W, strain srl3, active compounds read low 0.98 | S. cerevisiae deletion strains, locus YLL001W, strain dnm1, active compounds read low 0.94 | S. cerevisiae deletion strains, locus YLL026W, active compounds read low 0.985 | S. cerevisiae deletion strains, locus YLL041C, strain sdh2, active compounds read low 0.993 | S. cerevisiae deletion strains, locus YLR027C, strain aat2, active compounds read low 0.997 | S. cerevisiae deletion strains, locus YLR039C, strain RIC1, active compounds read low 0.993 | S. cerevisiae deletion strains, locus YLR058C, strain SHM2, active compounds read low 0.985 | S. cerevisiae deletion strains, locus YLR102C, strain apc9, active compounds read low 0.988 | S. cerevisiae deletion strains, locus YLR113W, strain HOG1, active compounds read low 0.985 | S. cerevisiae deletion strains, locus YLR221C, strain rsa3, active compounds read low 0.957 | S. cerevisiae deletion strains, locus YLR258W, strain gsy2, active compounds read low 0.998 | S. cerevisiae deletion strains, locus YLR262C, strain YPT6 (second series), active compounds read low 0.978 | S. cerevisiae deletion strains, locus YLR262C, strain YPT6, active compounds read low 1.04 | S. cerevisiae deletion strains, locus YLR268W, strain sec22, active compounds read low 0.945 | S. cerevisiae deletion strains, locus YLR320W, strain mms22, active compounds read low 0.963 | S. cerevisiae deletion strains, locus YLR330W, strain CHS5, active compounds read low 0.995 | S. cerevisiae deletion strains, locus YLR342W, strain FKS1 (second series), active compounds read low 0.896 | S. cerevisiae deletion strains, locus YLR342W, strain FKS1, active compounds read low 0.985 | S. cerevisiae deletion strains, locus YLR357W, strain rsc2, active compounds read low 0.955 | S. cerevisiae deletion strains, locus YLR370C, strain arc18, active compounds read low 0.977 | S. cerevisiae deletion strains, locus YLR371W, strain rom2, active compounds read low 0.993 | S. cerevisiae deletion strains, locus YLR384C, strain iki3, active compounds read low 0.972 | S. cerevisiae deletion strains, locus YML016C, strain PPZ1, active compounds read low 0.979 | S. cerevisiae deletion strains, locus YML032C, strain rad52, active compounds read low 0.945 | S. cerevisiae deletion strains, locus YML120C, strain ndi1, active compounds read low 0.964 | S. cerevisiae deletion strains, locus YML124C, strain tub3, active compounds read low 0.98 | S. cerevisiae deletion strains, locus YMR058W, strain fet3, active compounds read low 0.975 | S. cerevisiae deletion strains, locus YMR078C, strain ctf18, active compounds read low 0.969 | S. cerevisiae deletion strains, locus YMR125W, strain sto1, active compounds read low 0.978 | S. cerevisiae deletion strains, locus YMR129W, active compounds read low 0.993 | S. cerevisiae deletion strains, locus YMR205C, strain PFK2, active compounds read low 0.961 | S. cerevisiae deletion strains, locus YMR231W, strain pep5, active compounds read low 0.991 | S. cerevisiae deletion strains, locus YMR263W, strain SAP30, active compounds read low 0.942 | S. cerevisiae deletion strains, locus YMR307W, strain GAS1, active compounds read low 0.937 | S. cerevisiae deletion strains, locus YNL067W, strain RPL9B, active compounds read low 0.974 | S. cerevisiae deletion strains, locus YNL071W, strain lat1, active compounds read low 1.06 | S. cerevisiae deletion strains, locus YNL128W, strain TEP1, active compounds read low 1 | S. cerevisiae deletion strains, locus YNL153C, strain GIM3, active compounds read low 0.953 | S. cerevisiae deletion strains, locus YNL183C, strain NPR1, active compounds read low 0.945 | S. cerevisiae deletion strains, locus YNL209W, strain ssb2, active compounds read low 0.999 | S. cerevisiae deletion strains, locus YNL233W, strain BNI4, active compounds read low 0.917 | S. cerevisiae deletion strains, locus YNL248C, strain rpa49, active compounds read low 0.983 | S. cerevisiae deletion strains, locus YNL250W, strain rad50, active compounds read low 0.936 | S. cerevisiae deletion strains, locus YNL271C, strain bni1, active compounds read low 0.983 | S. cerevisiae deletion strains, locus YNL298W, strain CLA4, active compounds read low 0.974 | S. cerevisiae deletion strains, locus YNL322C, strain KRE1 (second series), active compounds read low 0.968 | S. cerevisiae deletion strains, locus YNL322C, strain KRE1, active compounds read low 0.991 | S. cerevisiae deletion strains, locus YNR049C, strain mso1, active compounds read low 0.971 | S. cerevisiae deletion strains, locus YNR052C, strain pop2, active compounds read low 0.987 | S. cerevisiae deletion strains, locus YOL006C, strain TOP1, active compounds read low 0.876 | S. cerevisiae deletion strains, locus YOL012C, strain htz1 0.444 | S. cerevisiae deletion strains, locus YOL147C, strain pex11, active compounds read low 0.991 | S. cerevisiae deletion strains, locus YOR001W, strain rrp6, active compounds read low 1.01 | S. cerevisiae deletion strains, locus YOR061W, strain CKA2, active compounds read low 0.995 | S. cerevisiae deletion strains, locus YOR069W, strain VPS5, active compounds read low 0.984 | S. cerevisiae deletion strains, locus YOR070C, strain gyp1, active compounds read low 0.99 | S. cerevisiae deletion strains, locus YOR080W, strain dia2, active compounds read low 0.968 | S. cerevisiae deletion strains, locus YOR083W, strain WHI5, active compounds read low 0.953 | S. cerevisiae deletion strains, locus YOR106W, strain vam3, active compounds read low 0.926 | S. cerevisiae deletion strains, locus YOR136W, strain idh2, active compounds read low 0.966 | S. cerevisiae deletion strains, locus YOR144C, strain elg1, active compounds read low 0.992 | S. cerevisiae deletion strains, locus YOR231W, strain MKK1, active compounds read low 0.97 | S. cerevisiae deletion strains, locus YOR265W, strain rbl2, active compounds read low 0.993 | S. cerevisiae deletion strains, locus YOR270C, strain vph1, active compounds read low 0.925 | S. cerevisiae deletion strains, locus YOR290C, strain snf2, active compounds read low 0.964 | S. cerevisiae deletion strains, locus YOR316C, strain cot1, active compounds read low 0.988 | S. cerevisiae deletion strains, locus YPL051W, strain arl3, active compounds read low 0.985 | S. cerevisiae deletion strains, locus YPL055C, strain LGE1, active compounds read low 0.954 | S. cerevisiae deletion strains, locus YPL078C, strain atp4, active compounds read low 0.973 | S. cerevisiae deletion strains, locus YPL106C, strain sse1, active compounds read low 0.96 | S. cerevisiae deletion strains, locus YPL240C, strain hsp82, active compounds read low 0.985 | S. cerevisiae deletion strains, locus YPL241C, strain CIN2, active compounds read low 0.987 | S. cerevisiae deletion strains, locus YPL256C, strain CLN2, active compounds read low 0.971 | S. cerevisiae deletion strains, locus YPR119W, strain clb2, active compounds read low 0.992 | S. cerevisiae deletion strains, locus YPR141C, strain kar3, active compounds read low 0.99 | S. cerevisiae deletion strains, locus YPR163C, strain tif3, active compounds read low 0.986 | S. cerevisiae deletion strains, locus YPR167C, strain met16, active compounds read low 0.992 | S. cerevisiae deletion strains, strain wtn01, active compounds read low 0.922 | S. cerevisiae strains, strain wild type, active compounds read low 0.909
active: S. cerevisiae deletion strains, locus YKR001C, strain vps1, active compounds read low 0.867 | S. cerevisiae deletion strains, locus YLR418C, strain cdc73, active compounds read low 0.748 | S. cerevisiae deletion strains, locus YMR223W, strain ubp8, active compounds read low 0.902 | S. cerevisiae deletion strains, locus YNL307C, strain MCK1, active compounds read low 0.871 | S. cerevisiae deletion strains, locus YOR184W, strain ser1, active compounds read low 0.872
